These results are taken from PubChem BioAssay (NCATS).

Assay [1] in a line: Quantitative High-Throughput drug screen in 47 multiple myeloma cell lines against the NCATS MIPE library collection: KMS26_JCRB cell viability assay (AID 1918975). Note: nearly all actives have a fitted effect of over 45% in size. In a few lines: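 We plated 500 myeloma cells per well, pinned in MIPE 4.0 compounds, and incubated for 48 hours at 37C. ATP was then quantified with CellTiter-Glo, with DMSO and media-only wells defining 100% and 0%.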

A short description of assay [2]: Quantitative High-Throughput drug screen in 47 multiple myeloma cell lines against the NCATS MIPE library collection: MMM1_PLB cell viability assay (AID 1918976). Note: nearly all actives have a fitted effect of over 35% in size. In a few lines: (§1)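 Cells were exposed to library compounds for 48 hours, after which ATP was measured by CellTiter-Glo. Signal was taken as median relative luminescence units.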
A short description of assay [3]: Quantitative High-Throughput drug screen in 47 multiple myeloma cell lines against the NCATS MIPE library collection: MOLP8_DSMZ cell viability assay (AID 1918977). Note: nearly all actives have a fitted effect of over 45% in size. A digest of the protocol: as §1
Assay [4] can be described thus: Quantitative High-Throughput drug screen in 47 multiple myeloma cell lines against the NCATS MIPE library collection: MM1S_ATCC cell viability assay (AID 1918980). Note: nearly all actives have a fitted effect of over 45% in size. A digest of the protocol:
as §1

A short description of assay [5]: Quantitative High-Throughput drug screen in 47 multiple myeloma cell lines against the NCATS MIPE library collection: MM1R_ATCC cell viability assay (AID 1918981). Note: nearly all actives have a fitted effect of over 35% in size. In a few lines:
as §1

Assay [6] can be described thus: Quantitative High-Throughput drug screen in 47 multiple myeloma cell lines against the NCATS MIPE library collection: KMS28PE_JCRB cell viability assay (AID 1918983). Note: nearly all actives have a fitted effect of over 35% in size. In a few lines: as §1
The nature of assay [7]: Quantitative High-Throughput drug screen in 47 multiple myeloma cell lines against the NCATS MIPE library collection: L363_DSMZ cell viability assay (AID 1918984). Note: nearly all actives have a fitted effect of over 40% in size. In a few lines: as §1
Assay [8] in a line: Quantitative High-Throughput drug screen in 47 multiple myeloma cell lines against the NCATS MIPE library collection: NCIH929_DSMZ cell viability assay (AID 1918978). Note: nearly all actives have a fitted effect of over 35% in size. A digest of the protocol:
as §1

Assay [9] can be described thus: Quantitative High-Throughput drug screen in 47 multiple myeloma cell lines against the NCATS MIPE library collection: OCIMY1_PLB cell viability assay (AID 1918979). For viability: series mostly up to about 46 µM. Note: nearly all actives have a fitted effect of over 35% in size. A digest of the protocol:
as §1

The nature of assay [10]: Quantitative High-Throughput drug screen in 47 multiple myeloma cell lines against the NCATS MIPE library collection: LP1_DSMZ cell viability assay (AID 1918982). Note: nearly all actives have a fitted effect of over 35% in size. A digest of the protocol: as §1

Inconclusive results are not listed. Unmarked numbers belong to inactive results. The source made the active and inactive calls. Calls come from the whole dose curve; as a rule, active = well fitted curve in the direction sought with a large enough effect; inconclusive = small, poorly fitted or top-dose-only effect, or another doubt; inactive = no such curve, though single readings can be large; an effect the other way counts as inactive or inconclusive.
Potency is the fitted concentration of half-maximal effect.

`Cn1cc(-c2[nH]c3cc(NC(=O)[C@H](N)C4CCCCC4)cc4c3c2C=NNC4=O)cn1`: the Potency in assay [1] was 8.33 µM (active); in assay [2], 1.32 µM (active); in assay [3], 0.526 µM (active); in assay [4] it was 1.18 µM (active); in assay [5], 1.05 µM (active); in assay [6], 1.48 µM (active). Also, the Potency in [7] is 0.118 µM (active).
Turning to `O=C(O)CCCc1c[nH]c2ccccc12`, the Potency result in assay [1], in assay [3], in assay [8], in assay [9], in assay [5] and in assay [10] was “inactive” in each case. For the same compound, the Potency entry in [6] and in assay [7] was “inactive” each time.
Take `CCOc1ccccc1OCCNC(C)Cc1ccc(OC)c(S(N)(=O)=O)c1` (configuration not stated): the Potency entry in assay [1], in assay [3], in [8], in assay [9], in assay [4] and in [5] was “inactive” each time. Also, the Potency entry in [7] was “inactive”.
In the case of `Cc1cc(Nc2cc(NC(=O)c3c(Cl)cccc3Cl)ccn2)nc(N)n1`, the Potency was 16.6 µM (active) in assay [1]; 23.5 µM (active) in [3]; 9.35 µM (active) in assay [8]; 0.209 µM (active) in [4]; 0.418 µM (active) in [10]; 1.66 µM (active) in [7].
In the case of `CC(=O)c1c(C)c2cnc(Nc3ccc(N4CCNCC4)cn3)nc2n(C2CCCC2)c1=O`, the Potency was 18.7 µM (active) in assay [1]; 18.7 µM (active) in [3]; 20.9 µM (active) in [8]; 20.9 µM (active) in [4]; 14.8 µM (active) in [5]; 5.9 µM (active) in [10]. Also, the Potency in [6] was 18.7 µM (active); in assay [7] it was 23.5 µM (active).
For the compound `Nc1nc(-c2nn(Cc3ccccc3F)c3ncccc23)nc(N)c1N1CCOCC1`, the Potency result in assay [1], in assay [3], in assay [9] and in assay [4] was “inactive” each time.
In the case of `CN(C1CCc2c(c3ccccc3n2CC(=O)O)C1)S(=O)(=O)c1ccc(F)cc1` (configuration not stated), the Potency result in assay [1], in [3], in assay [8] and in assay [9] was “inactive” throughout. The Potency in assay [4] and in assay [7] was 1.48 µM (active) each time.
On to `CC1(O)CC(c2nc(-c3ccc4ccc(-c5ccccc5)nc4c3)c3c(N)nccn23)C1` (configuration not stated), for which the Potency in [1] is 0.833 µM (active); in [2], 0.209 µM (active); in [4], 0.132 µM (active); in assay [10], 0.235 µM (active); in [6] it was 0.264 µM (active); in [7], 0.662 µM (active).
Take `Nc1nc(NCCNc2ncc(-n3ccnc3)c(-c3ccc(Cl)cc3Cl)n2)ccc1[N+](=O)[O-]`: the Potency in assay [1] is 16.6 µM (active); in assay [3], 16.6 µM (active); in assay [8] it was 1.18 µM (active); in [4], 2.35 µM (active); in assay [5], 16.6 µM (active); in assay [10] it was 11.8 µM (active). In addition, in [7], the Potency is 5.26 µM (active).
Regarding `N#Cc1c(O)c2c(-c3ccc(-c4ccccc4O)cc3)csc2[nH]c1=O`, the Potency entry in assay [1], in assay [3], in assay [8], in [9], in assay [10] and in assay [7] was “inactive” in each case. Further, the Potency in assay [4] was 16.6 µM (active); in [6], 13.2 µM (active).
Consider `Clc1cccc(-c2nnnn2Cc2cccnc2)c1Cl`, for which the Potency entry in assay [1], in assay [3], in assay [9], in assay [5], in [10] and in assay [6] was “inactive” in each case.
In the case of `COc1cc(OC2CCN(C)CC2)ccc1Nc1ncc2c(n1)n(C1CCCC1)c(=O)n2C`, the Potency in assay [1] was 13.2 µM (active); in assay [8], 6.62 µM (active); in [4] it was 11.8 µM (active); in assay [5], 18.7 µM (active); in [7], 7.43 µM (active).
With `CN1c2cc(O)c(N=NC(N)=O)cc2CC1S(=O)(=O)O` (configuration not stated), the Potency entry in [1], in assay [3], in assay [8], in assay [5], in assay [10] and in [6] was “inactive” throughout. Moreover, in assay [7], the Potency entry is “inactive”.
Turning to `CC(C)[C@H](C(=O)Nc1ccc(C(=O)NO)cc1)c1ccccc1`, the Potency in assay [1] was 3.32 µM (active); in [3] it was 0.526 µM (active); in assay [8], 0.526 µM (active); in [4], 0.662 µM (active); in [5], 0.526 µM (active); in assay [10], 0.743 µM (active). In addition, the Potency in assay [6] was 0.833 µM (active).
With `Cn1c(CNc2ccc(C(=N)N)cc2)nc2cc(C(=O)N(CCC(=O)O)c3ccccn3)ccc21`, the Potency entry in [1], in assay [3], in [5], in assay [6] and in assay [7] was “inactive” in each case. Also, the Potency in assay [4] was 14.4 µM (active).
As for `COc1cc(C(=O)NS(=O)(=O)c2ccccc2C)ccc1Cc1cn(C)c2ccc(NC(=O)OC3CCCC3)cc12`, the Potency in [1] is 16.6 µM (active); in assay [3], 18.7 µM (active); in assay [8] it was 18.7 µM (active); in assay [5] it was 14.8 µM (active); in assay [10], 20.9 µM (active); in assay [6], 23.5 µM (active).
In the case of `COC(=O)C1=C(C)NC(C)=C(C(=O)OCCN2CCN(C(c3ccccc3)c3ccccc3)CC2)C1c1cccc([N+](=O)[O-])c1` (configuration not stated), the Potency entry in assay [1], in assay [2], in assay [9], in [5], in [6] and in assay [7] was “inactive” throughout.
In the case of `CNC(=O)c1ccc(-c2cnc3ncc(Cc4ccc5ncccc5c4)n3n2)cc1F`, the Potency result in assay [1], in assay [8], in assay [9], in assay [4], in assay [10] and in assay [6] was “inactive” throughout. Further, in assay [7], the Potency entry was “inactive”.
Regarding `C=C1C(=CC=C2CCCC3(C)[C@@H]([C@H](C)C=CC=CC(O)(CC)CC)CC[C@@H]23)C[C@@H](O)C[C@@H]1O` (some centres not stated), the Potency was 23.5 µM (active) in assay [1]; 20.9 µM (active) in assay [2]; 10.5 µM (active) in [4]; 14.8 µM (active) in assay [5]; 23.5 µM (active) in assay [7].
Consider `Cc1[nH]c2ccccc2c1CCNCc1ccc(C=CC(=O)NO)cc1`, for which the Potency is 0.0662 µM (active) in assay [1]; 0.0526 µM (active) in assay [3]; 0.166 µM (active) in assay [9]; 0.0743 µM (active) in assay [4]; 0.059 µM (active) in [6].
